High-throughput results deposited in PubChem BioAssay by National Center for Advancing Translational Sciences (NCATS).
IL-1B inflam inh = blocks inflammasome-driven IL-1 beta release. THP-1 LPS/ATP IL-1B secretion, AlphaLISA, 16 h; stronger effect = lower value. activity change, % at 57.5 µM. 4.7% of 360,000 active; in the data active means activity change below about -50%; inconclusive means mostly about -30% to -49%
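Secreted IL-1B measured by AlphaLISA bead assay after 16 h compound exposure of THP-1 cells; compounds (final up to 57.5 uM) added 1 h before LPS (250 ng/mL) and ATP (1.25 mM) stimulation; lower signal means less secretion.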
TDP1 cell CPT = DT40-hTDP1 cell growth loss with CPT; chicken DT40 Tdp1-/-;hTDP1 cells + 20 nM CPT, ATP luminescence, 48 h; Potency, µM (titrated, usually from 46.2 µM), for the others: at the highest dose activity change, negative = growth inhibition, most hits filed as inhibitors; 12% of 420,000 active; AID 686979; further: potency means the concentration at half of the fitted maximal effect; nearly all actives have a fitted effect of over 55% in size
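Cell growth measured by CellTiter-Glo luminescence after a minimum 48 h, 37 C compound exposure with 20 nM CPT in Tdp1-knockout DT40 cells stably expressing hTDP1, seeded 400/well; qHTS titration format.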
HT1080 IDH1KD tx = HT-1080 IDH1 knockdown cell toxicity (counter line) | HT-1080 IDH1 knockdown viability, ATP luminescence, 48 h | Potency, µM (doses to about 46.1 µM), without a hit: at the highest dose activity, negative = toxicity, actives largely listed as cytotoxic | 2% of 360,000 active | AID 686971;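 further: potency means the concentration at half of the fitted maximal effect; 0% = DMSO wells and -100% = cell-free medium wells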
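% activity derives from luminescence (CellTiter-Glo), normalised to DMSO and no-cell wells. HT-1080-IDH1KD cells, 750/well, had 48 h compound exposure at 37 °C.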
HT1080NT lethal = kills 2HG-producing HT-1080-NT fibrosarcoma cells; Potency, µM (top dose mostly 46.1 µM), without a hit: top-dose activity, negative = less viability, hits mostly cytotoxic; 1.6% of 360,000 active; HT-1080-NT fibrosarcoma viability, CellTiter-Glo ATP luminescence, 48 h; AID 686970;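 further: NT is the 2HG producing partner of a matched IDH1 knockdown line; potency means the concentration at half of the fitted maximal effect; 0% = DMSO-treated cells and -100% = media-only wells without cells; nearly all actives have a fitted effect of over 55% in size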
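HT-1080-NT fibrosarcoma cells (2HG-overproducing), 750 cells/well in RPMI with 5% FBS, dosed after 2 h and incubated 48 h at 37C. CellTiter-Glo luminescence normalized to DMSO and no-cell wells; concentration-response curves fitted and classed.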
TDP1 cell noCPT = qHTS for Inhibitors of human tyrosyl-DNA phosphodiesterase 1 (TDP1): qHTS in cells in absence of CPT. DT40 Tdp1-/- hTDP1 cells, no CPT, ATP luminescence, 48 h. Potency, µM (series often up to 46.2 µM), without a hit: at the highest dose activity change, negative = growth inhibition, hits mostly inhibitors. 15% of 420,000 active; further: potency means the concentration at half of the fitted maximal effect; nearly all actives have a fitted effect of over 55% in size
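No-CPT arm: Tdp1-/-;hTDP1 DT40 cells (400/well) plus compounds, incubated ≥48 hr at 37 °C. Readout CellTiter-Glo luminescence.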
* = called active by the depositor; i = inactive; ? = inconclusive; · = no result shown; [ ] = another dose, or the depositor's remark. Sampled rows, rich in hits. Any-hit rate of the full collection: about 19%. Unless noted, the call rests on the fitted dose curve; in most records, active means well fitted curve in the direction sought with a large enough effect; inconclusive means small, poorly fitted or top-dose-only effect, or another doubt; inactive means no such curve, though single readings can be large; an effect the other way counts as inactive or inconclusive. Unless noted, on the % scale 0 is the no-effect control and ±100 the full control effect.

SMILES | IL-1B inflam inh | TDP1 cell CPT | HT1080 IDH1KD tx | HT1080NT lethal | TDP1 cell noCPT
Cc1nc(NC(=O)CN2CCC(O)(c3ccc(F)cc3)CC2)sc1C | ? | -28% | -1% | -2% | -16%
COc1ccc(CCNC(=O)c2cnc3sc(N4CCC(C)CC4)nn3c2=O)cc1OC | · | 2.6µM* | · | · | 3.7µM*
Cc1cccc(N2C(=O)C(CC(=O)Nc3cccc(F)c3)N(Cc3cccs3)C2=O)c1 (stereo not given) | · | ? | · | · | 18µM*
CN(Cc1ccccc1)C(=O)c1ccco1 | -6 | -17% | 0% | -1% | 8%
Cc1ccc(SCC(=O)Nc2cc([N+](=O)[O-])ccc2O)cc1 | 5 | -8% | -24% | -17% | -23%
O=C(c1ccc2c(c1)N(Cc1ccccc1)C(=O)c1ccccc1S2=O)N1CCC(Cc2ccccc2)CC1 (stereo not given) | · | 6.5µM* | · | · | 6.5µM*
CCCCCN(C(=O)CCC(=O)OCC(=O)NCc1cccc(OC)c1)c1c(N)n(CCCC)c(=O)[nH]c1=O | -2 | -16% | 7% | 6% | -10%
COc1ccc(-c2n[nH]c3c2cnc2cc(OC)c(OC)cc23)cc1 | · | -14% | · | · | -22%
CC1CCC/C(=C\Nc2ccc(O)cc2)C1=O (stereo not given) | ? | 21µM* | -15% | -5% | ?
Cc1ccc2c(c1)N(C)/C(=C/c1cccc[n+]1C)S2 | -88* | 3.7µM* | 10µM* | 21µM* | 0.52µM*
O=C(N/N=C/c1cc2c(cc1Cl)OCO2)c1ccc2c(c1)OCCO2 | -58* | -5% | 8% | -3% | ?
CCOc1ccccc1NC(=O)C(OC(=O)c1ccc(N(C)C)cc1)c1ccccc1 (stereo not given) | 17 | 0.58µM* | 3% | 12% | ?
CC(C)(C)NC(=O)c1cccc(NC(=O)c2ccc3c(c2)C(=O)N(C(C)(C)C)C3=O)c1 | -96* | ? | ? | ? | 10µM*
Clc1ccccc1-c1nc(NCCN2CCOCC2)c2ccccc2n1 | · | ? | · | · | -20%
CC(C)Oc1ccccc1OCCN(C)C | 5 | -14% | 11% | 29% | -16%
O=C(CN1CCN(S(=O)(=O)c2cccs2)CC1)NCC1CCCCC1 | 21 | -20% | 7% | 1% | -10%
O=C(Cc1nnc(NC(=O)c2ccccc2)s1)N/N=C/c1cccc(O)c1 | 0 | 27% | -23% | -30% | -3%
Cc1cc(C(=O)CSc2nc(N)cc(=O)[nH]2)c(C)n1CC1CCCO1 (stereo not given) | 15 | 16µM* | -8% | 3% | 18µM*
CC(C)(C)c1ccc(C(=O)N2CCC2(C)C(=O)Nc2cccc3ccccc23)cc1 (stereo not given) | -16 | 16µM* | ? | ? | 23µM*
CC1CCc2nc(NC(=O)CN3CCN(c4ccccc4)CC3)sc2C1 (stereo not given) | 13 | ? | -4% | 2% | 21µM*
COc1ccc(CCNC(=O)C2CCCN(c3nc4ccccc4s3)C2)cc1OC (stereo not given) | -20 | ? | 9% | 6% | ?
O=[N+]([O-])c1ccc(CNc2ccc(Cl)cc2)s1 | ? | -21% | -20% | 5% | -14%
Cc1ccccc1CC(=O)Nc1ccc(C(=O)N2CCCC2)cc1 | -2 | 0% | 0% | -10% | 2%
COc1ccc(CCn2c(N)c(C(=O)NCc3ccco3)c3nc4ccccc4nc32)cc1OC | -20 | 23µM* | 18µM* | ? | 16µM*
COc1ccc(N(CC(=O)Nc2cccc(N(C)S(C)(=O)=O)c2)S(=O)(=O)c2ccc(C)cc2)cc1 | 8 | ? | 1% | -3% | ?
SMILES | IL-1B inflam inh | TDP1 cell CPT | HT1080 IDH1KD tx | HT1080NT lethal | TDP1 cell noCPT
COc1ccc(N2CCN(S(=O)(=O)c3ccc(-c4cc(C(F)(F)F)on4)s3)CC2)cc1 | · | 7% | · | · | -5%
CCOc1ccc(NS(=O)(=O)c2ccc(C(=O)N(C)CC(=O)Nc3ccc(C)cc3)cc2)cc1 | ? | ? | 2% | -6% | 16µM*
COc1cccc(-c2nnc(SCC(=O)Nc3ccc(OC)c(OC)c3)n2N)c1 | 0 | -20% | -19% | -4% | -19%
Cc1cc(C(=O)N2CCC2(C)C(=O)Nc2cccc3ccccc23)nn1C (stereo not given) | -21 | ? | 2% | 13% | ?
FC(F)(F)c1cccc(-c2cc3nc(NC4CCCCC4)ccn3n2)c1 | -23 | 21µM* | ? | ? | ?
O=C(Nc1ccc(Cl)cc1Cl)c1ccc2c(=O)n3c(nc2c1)CCC3 | -7 | ? | 12% | 3% | 16µM*
CNC(=O)c1ccc(NC(=O)c2ccc3c(=O)n4c(nc3c2)CCC4)cc1 | 9 | -1% | 13% | 0% | 13%
COc1cccc(C(=O)NC2CC3CCCC(C2)N3CC(=O)Nc2ccccc2C(F)(F)F)c1 (stereo not given) | -16 | ? | ? | ? | 16µM*
COc1ccc(OCCOC(=O)CNC(=O)c2ccc(F)cc2)cc1 | 33 | 0% | 9% | 9% | 4%
Cc1cc(Cl)ccc1NC(=S)NCc1ccccc1Cl | -5 | ? | -22% | -7% | 26µM*
Cc1ccc2c(CN3CCN(S(=O)(=O)c4ccc(Cl)cc4)CC3)cc(=O)oc2c1C | 13 | ? | 1% | 0% | 16µM*
COc1cc(OC)cc(C(=O)NNC(=O)CNC(=O)c2cccs2)c1 | -12 | 12% | 15% | 11%[9.24 µM] | -3%
COc1ccc(C(=O)Nn2cc3c(c2-c2ccccc2)c(=O)n(C)c(=O)n3C)cc1 | 0 | -27% | 17% | 3% | -5%
Cc1ccc(C(=O)COC(=O)CCC(=O)Nc2ccc(Oc3ccccc3)cc2)cc1C | · | 9% | · | · | -2%
COC(=O)CSc1nc2cc(C)ccc2cc1C#N | 0 | 18µM* | 9% | ? | 16µM*
Cc1cccc(N2CCN(S(=O)(=O)c3ccc4c(c3)CC(C)N4C(=O)C3CC3)CC2)c1C (stereo not given) | -4 | ? | -1% | ? | 23µM*
Cc1ccc(Cl)cc1N1CCN(C(=O)CCc2nnc3n(C)c(=O)c4ccccc4n23)CC1 | · | -29% | · | · | -32%
COc1ccc2c(=O)cc(-c3ccncc3)oc2c1OC | -96* | ? | 23µM* | ? | ?
COc1ccc(-n2nc3ccc(NC(=O)c4cccc(OCCC(C)C)c4)cc3n2)cc1 | · | 18µM* | · | · | 7.3µM*
CNC(=O)CSc1nc2cc(S(=O)(=O)Nc3ccccc3OC)ccc2o1 | 30 | 1% | -9% | 2% | -14%
Cc1nc2cc(NS(=O)(=O)c3cccc4cccnc34)ccc2s1 | -14 | 16µM* | -21% | -1% | 9.2µM*
O=C(O)c1ccc(S(=O)(=O)NCC2CCCCC2)cc1 | 17 | 5% | 13% | 4% | -8%
